Experimental data: PubChem BioAssay (Tox21)
Records with an inconclusive call do not appear. Active and inactive are the calls of the source. Unless noted, the call rests on the fitted dose curve; in most records, active means well fitted curve in the direction sought with a large enough effect in the repeat runs; inconclusive means weak or mixed curves; inactive means no such curve, though single readings can be large; an effect the other way counts as inactive or inconclusive.

Experiments:
[1] = qHTS assay to identify small molecule agonists of H2AX (AID 1224845; active means well fitted activation curve with a large enough effect in the signal ratio in the repeat runs, not every such curve was filed as active; the % refers to the signal ratio)
Procedure, shortened: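 Phospho-H2AX Ser139 measured by HTRF (ex 320 nm; em 665 and 620 nm) after 24 hr antibody incubation. Compounds, 15 concentrations, 0.76% DMSO, were applied to CHO-K1 cells for 3hr at 37C before lysis.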

[2] = qHTS assay to identify small molecule agonists of the hypoxia (HIF-1) signaling pathway (AID 1224846; active means well fitted activation curve with a large enough effect in the signal ratio in the repeat runs, not every such curve was filed as active; the % refers to the signal ratio)
Procedure, shortened: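 A low-serum medium (0.5% dialyzed FBS) holding 2,000 HRE-bla ME-180 cells per well is preincubated for 5 hrs, dosed with compounds by pintool, and kept a further 17 hrs at 37C, 5% CO2 before CCF4-AM FRET detection of beta-lactamase.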

[3] = qHTS assay to identify small molecule agonists of H2AX - cell viability counter screen (AID 1224847; calls by dose curve;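 further: wild-type CHO-K1 cells; top concentration of the series differs between compounds; nearly all actives have a fitted effect of over 30% in size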)
Procedure, shortened: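 Cells plated first: CHO-K1, 1000 per well in 10% FBS medium, incubated overnight at 37C. Then 15-point compound titration added (final DMSO 0.76%) for 3 hr. Finally CellTiter-Glo added and luminescence read.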

[4] = qHTS RealTime-Glo MT Cell Viability Assay in HepG2 cells - 24 hour (AID 1224867); further: nearly all actives have a fitted effect of over 50% in size
Procedure, shortened: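 Cells + NanoLuc/prosubstrate dispensed (600 cells/well) → 5 h at 37 C/5% CO2 → compounds in DMSO transferred → 40 h incubation at 37 C, luminescence read at 0, 8, 16, 24, 32, 40 h.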

[5] = qHTS RealTime-Glo MT Cell Viability Assay in HEK293 cells - 32 hour (AID 1224868); further: top concentration of the series differs between compounds; nearly all actives have a fitted effect of over 50% in size
Procedure, shortened: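 Tox21 10K qHTS, HEK293, 600 cells/well, RealTime-Glo reagent co-dispensed with cells; 5 h preincubation, compound by pintool, 37 C, luminescence at 0–40 h.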

[6] = A CellTox Green Cytotoxicity Assay to monitor cytotoxicity in HEK293 cells - 0 hour (AID 1224869); further: nearly all actives have a fitted effect of over 50% in size
Procedure, shortened: (§1)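 Fluorescence intensity, read at 0, 8, 16, 24, 32 and 40 h of compound treatment, reflected dye binding to DNA of dead HEK293 cells; compounds (23 nL, DMSO) were added 5 h after plating cells with reagent.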

[7] = qHTS RealTime-Glo MT Cell Viability Assay in HepG2 cells - 40 hour (AID 1224870); further: nearly all actives have a fitted effect of over 50% in size
Procedure, shortened: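 Real-time viability: cells seeded at 600 per well together with NanoLuc and cell-permeant prosubstrate, compounds added after 5 h incubation. Luminescence tracked at 0, 8, 16, 24, 32 and 40 h of exposure.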

[8] = A CellTox Green Cytotoxicity Assay to monitor cytotoxicity in HEK293 cells - 40 hour (AID 1224871); further: nearly all actives have a fitted effect of over 45% in size
Procedure, shortened: as §1
On the % scale 0 is the no-effect control and ±100 the full control effect.

COC(=O)c1ccc(I)cc1S(=O)(=O)NC(=O)Nc1nc(C)nc(OC)n1
inactive: Potency [1] | Potency [2] | Potency [3] | Potency [4] | Potency [5] | Potency [6] | Potency [7] | Potency [8]

O=C(O)CC(=O)C(=O)O
inactive: Potency [1] | Potency [2] | Potency [3] | Potency [4] | Potency [5] | Potency [6] | Potency [7] | Potency [8]

Cc1[nH]c(C)c(Cl)c(=O)c1Cl
inactive: activation (H2AX phosphorylation) [1] 1.85% [at 31.6 µM] | activation [2] -0.25% [at 15.8 µM] | activity change, negative = cytotoxicity [3] -0.294% [at 31.6 µM] | activity change, negative = cytotoxicity [4] 3.53% [at 15.8 µM] | cytotoxicity [6] 2.83% [at 15.8 µM] | activity change, negative = cytotoxic [7] 1.26% [at 15.8 µM] | cytotoxicity increase [8] -3.34% [at 15.8 µM]

CCC(C)c1cc(C(C)(C)C)c(O)c(C(C)(C)C)c1 (centres undefined)
inactive: Potency [1] | Potency [2] | Potency [3] | Potency [4] | Potency [6]

CCCCCCCCCOS(=O)(=O)O
inactive: Potency [1] | Potency [2] | Potency [3] | Potency [4] | Potency [5] | Potency [6] | Potency [7] | Potency [8]

Nc1c(CC(=O)O)cccc1C(=O)c1ccc(Br)cc1
inactive: Potency [1] | Potency [2] | Potency [3] | Potency [4] | Potency [5] | Potency [6] | Potency [7] | Potency [8]

O=[N+]([O-])c1ccc2[nH]ncc2c1
inactive: Potency [1] | Potency [2] | Potency [3] | Potency [4] | Potency [5] | Potency [6] | Potency [7] | Potency [8]

COc1ccnc(CS(=O)c2nc3ccc(OC(F)F)cc3[nH]2)c1OC (centres undefined)
inactive: Potency [1] | Potency [2] | Potency [3] | Potency [4] | Potency [5] | Potency [6] | Potency [7] | Potency [8]

OCCNCc1ccccc1
inactive: Potency [1] | Potency [2] | Potency [3] | Potency [4] | Potency [6] | Potency [7] | Potency [8]

CC1CCC(=O)C1=O (centres undefined)
inactive: Potency [1] | Potency [2] | Potency [3] | Potency [4] | Potency [5] | Potency [6] | Potency [8]

CC1=CC[C@H](C(C)C)C=C1
inactive: Potency [1] | Potency [2] | Potency [3] | Potency [4] | Potency [5] | Potency [6] | Potency [7] | Potency [8]

O=C1c2ccccc2S(=O)(=O)N1CCCCN1CCN(c2ncccn2)CC1
inactive: Potency [1] | Potency [2] | Potency [3] | Potency [4] | Potency [5] | Potency [6] | Potency [7] | Potency [8]

c1ccc(CNCCNCc2ccccc2)cc1
inactive: Potency [1] | Potency [2] | Potency [3] | Potency [4] | Potency [5] | Potency [6] | Potency [7] | Potency [8]

Nc1ncn([C@H]2C[C@H](O)[C@@H](CO)O2)c(=O)n1
inactive: Potency [1] | Potency [2] | Potency [3] | Potency [4] | Potency [5] | Potency [6] | Potency [8]

CC(C)(C)OCC1CO1 (centres undefined)
inactive: Potency [1] | Potency [2] | Potency [3] | Potency [4] | Potency [5] | Potency [6] | Potency [7] | Potency [8]

S=C([S-])NCCNC(=S)[S-].[Mn+2]
inactive: Potency [1] | Potency [2] | Potency [3] | Potency [4] | Potency [6] | Potency [7] | Potency [8]

O=C1OC(CN2CCOCC2)CN1/N=C/c1ccc([N+](=O)[O-])o1 (centres undefined)
inactive: Potency [1] | Potency [2] | Potency [3] | Potency [4] | Potency [5] | Potency [6] | Potency [7] | Potency [8]

CC(C)(COC(=O)c1ccccc1)COC(=O)c1ccccc1
inactive: Potency [1] | Potency [2] | Potency [3] | Potency [4] | Potency [5] | Potency [6] | Potency [8]

CC(CC=O)c1ccccc1 (centres undefined)
inactive: Potency [1] | Potency [2] | Potency [3] | Potency [4] | Potency [5] | Potency [6] | Potency [7] | Potency [8]

CCOC(=O)c1cccnc1
inactive: Potency [1] | Potency [2] | Potency [3] | Potency [4] | Potency [5] | Potency [6] | Potency [7] | Potency [8]

Nc1ccc(S(=O)(=O)Nc2ccccc2)cc1
inactive: Potency [1] | Potency [2] | Potency [3] | Potency [4] | Potency [5] | Potency [6] | Potency [7] | Potency [8]

CCCCCCCN
inactive: Potency [1] | Potency [2] | Potency [3] | Potency [4] | Potency [5] | Potency [6] | Potency [7] | Potency [8]

CCCCCCCCCCCc1ccccc1
inactive: Potency [1] | Potency [2] | Potency [3] | Potency [4] | Potency [5] | Potency [6] | Potency [7] | Potency [8]

CCCCCCCCCCO[C@@H]1O[C@H](CO)[C@@H](O)[C@H](O)[C@H]1O
inactive: Potency [1] | Potency [2] | Potency [3] | Potency [4] | Potency [6] | Potency [7]

CC1=CC=C(C(C)C)CC1
inactive: Potency [1] | Potency [2] | Potency [3] | Potency [4] | Potency [5] | Potency [6] | Potency [7] | Potency [8]

CC(C)O.CC(C)O.CCOC(=O)/C=C(\C)O.CCOC(=O)/C=C(\C)O.[Ti]
inactive: Potency [1] | Potency [2] | Potency [3] | Potency [4] | Potency [5] | Potency [6] | Potency [8]

O=C(O)CNCC(=O)O
inactive: activation (H2AX phosphorylation) [1] 4.61% [at 14 µM] | activation [2] 0.217% [at 7.01 µM] | activity change, negative = cytotoxicity [3] -1.6% [at 14 µM] | activity change, negative = cytotoxicity [4] 0.0678% [at 6.97 µM] | activity change, negative = cytotoxic [5] -9.97% [at 6.97 µM] | cytotoxicity [6] -0.535% [at 6.97 µM] | activity change, negative = cytotoxic [7] 1.89% [at 6.97 µM] | cytotoxicity increase [8] 3.68% [at 6.97 µM]
